In PubChem BioAssay AID1259415 (National Center for Advancing Translational Sciences (NCATS), 2018) one finds activity change, negative = inhibition data, which are given here for 55 molecules.

Where “and” joins values, the source holds several entries; their conditions need not be identical. Identical values can stand only once. Screen size: about 410,000 compounds; about 18,000 (4.4%) were called active. Roughly 7% stayed inconclusive and do not appear here. Cut-off read from the data, not from the text of the source: active = activity change below about -60%; inconclusive = no clear call, values can overlap the other calls; inactive = above about -39%. The entries come from a sample that favours actives as a whole.
% is set by controls: 0 for no effect and ±100 for the full control effect.

The assay is described as follows: qHTS Assay for inhibitors of the human cytomegalovirus (HCMV). As to conditions: HFF cells, HCMV-luciferase reporter, 72 h; at 57.5 µM; hits give low values. An excerpt: NCGC Assay Overview: Infection with human cytomegalovirus (HCMV) continues to pose significant threats for pregnant women and immunocompromised hosts. HCMV causes serious morbidity and mortality in transplant recipients, and congenital HCMV is the leading infectious cause of mental retardation and deafness in children. In the 1990s, the annual costs associated with the disease burden of congenital CMV were estimated at around $2 billion. A HCMV vaccine is not available yet and HCMV therapies result in intolerable side effects and emergence of drug resistant viruses. […] Towards this goal we have developed and characterized a luciferase HCMV reporter that was initially used in 96 well plates and then optimized to 1536-well plates for utilization in screening of the MLSMR collection, the NGCG diversity collection and the NCGC Pharmaceutical Collection of approved and investigational drugs.
NCGC Assay Protocol Summary:
This is a cell-based assay for HCMV inhibition in HFFs cells. The screening used 2 compound doses and the HCMV-luciferase at MOI of 1 PFU/cell. Cells were treated and infected with HCMV. At 72 h post infection cell lysates were collected and luciferase activity was determined using the Glomax-Multi + Detection System (Promega, Madison, WI). Data were normalized to the controls for basal activity (buffer only) and known HCMV inhibitors Salinmoycin.
1536-well assay protocol for the assay:
(1) Add 3 ul CMV/HFF cell culture. 1000 cells/well in DMEM nirmal media.
(2) Incubate 16 hr at 37C.
(3) Add 23 nl control compound, 10uM of Salinomycin.
(4) Add 23 nl compounds in DMSO solution.
(5) Add 3 ul CMV suspension. Final 1 puf/ul, Virus stock 2000pfu/ul
(6) Incubate 72 hrs at 37C.
(7) Add 4 ul OneGlo Luc Reagent.
(8) Incubate 5 min at room temperature.
A general note: qHTS replaces the single test concentration by a dilution series.
Turning to `Cc1ccc(C)c(N2CCN(C(c3ccccc3)c3nnc(-c4ccccc4)o3)CC2)c1` (stereo not given), the activity change, negative = inhibition was 20.2% (inactive).

With `c1c2c(cc3sc(N4CCCCC4)nc13)OCCO2`, the activity change, negative = inhibition was -64.2% (active).

In the case of `Cc1[nH]c(=O)c(C(=O)/C=C/c2ccccc2)c2c1CCCC2`, the activity change, negative = inhibition was -104% (active).

Regarding `CCOC(=O)c1cnc2c(C)cc(Cl)cc2c1NCCc1ccc(OC)c(OC)c1`, the activity change, negative = inhibition was -5.49% (inactive).

On to `CC(=O)c1c(C)n(S(=O)(=O)c2ccc(Cl)cc2)c2ccc(NS(=O)(=O)c3ccc(Cl)cc3)cc12`, for which the activity change, negative = inhibition is 1.89% (inactive).

As for `CCOCCCNC(=O)c1cn(CC)c2ccc(S(=O)(=O)N3CCc4ccccc4C3)cc2c1=O`, the activity change, negative = inhibition is 8.54% (inactive).

Turning to `COc1cc(C(=O)Nc2ccc(-n3c(C)nc4ccccc4c3=O)cc2)cc(OC)c1OC`, the activity change, negative = inhibition is -1.41% (inactive).

Take `CC(=O)Nc1ccc(S(=O)(=O)NCC2CCC(C(=O)NCCc3ccccc3)CC2)cc1` (stereo not given): the activity change, negative = inhibition was 0% (inactive) and -12.6% (inactive).

Turning to `CC(=O)c1ccc(NC(=O)N[C@@H](Cc2ccccc2)C(=O)O)cc1`, the activity change, negative = inhibition was 23.2% (inactive).

For `Cc1cccc(OC(C)C(=O)N2CCc3ccccc3C2)c1` (stereo not given), the activity change, negative = inhibition is -31.1% (inactive).

Consider `COc1ccc(CCNC(=O)CCCn2c(=O)c3ccccc3n(Cc3ccc(C)cc3)c2=O)cc1OC`, for which the activity change, negative = inhibition was 8.21% (inactive).

On to `CC(C)(C)C(=O)c1c(N)[nH]c(C(=O)c2ccccc2)c1-c1ccc(F)cc1`, for which the activity change, negative = inhibition was -5.27% (inactive).

As to `CCOc1ccc(N(CC)C(=O)c2cc3c(=O)oc4ccccc4c3s2)cc1`, the activity change, negative = inhibition was 5.06% (inactive).

Consider `O=C(CC(NCc1cccnc1)C(=O)O)Nc1ccc(O)cc1` (stereo not given), for which the activity change, negative = inhibition is 5.47% (inactive).

Turning to `CCCCCn1c(CCCNC(=O)c2ccccc2OC)nc2ccccc21`, the activity change, negative = inhibition is -34.7% (inactive).

As to `Cc1nc(N2CCCCC2)sc1C=O`, the activity change, negative = inhibition is -68.8% (active).

In the case of `CCn1c(-c2ccncc2)n[nH]c1=S`, the activity change, negative = inhibition is -21.8% (inactive).

On to `COc1ccc(NC(=O)CCc2nnc3n(CC(C)C)c(=O)c4ccccc4n23)cc1OC`, for which the activity change, negative = inhibition is -15.8% (inactive).

`CCN(CCCNC(=O)c1cc2cc3cc(OC)ccc3nc2s1)c1ccccc1`: the activity change, negative = inhibition is 44.1% (inactive).

`Oc1cccc(C2c3[nH]c4ccccc4c3CCN2Cc2cnn(-c3ccccc3)c2)c1` (stereo not given): the activity change, negative = inhibition was 19.4% (inactive).

Consider `O=C(Nc1cc(-c2nc3ccccc3o2)ccc1Cl)c1cc([N+](=O)[O-])ccc1N1CCOCC1`, for which the activity change, negative = inhibition was 17.1% (inactive).

Consider `CCOC(=O)c1cc(-c2ccccc2)n(-c2cccc(C(=O)Nc3cc(OC)cc(OC)c3)c2)c1C`, for which the activity change, negative = inhibition was 0% (inactive).

Take `Cc1nnnn1/C(=C\c1ccccc1)C(=O)OCC(=O)N1CC2(C)CC1CC(C)(C)C2` (stereo not given): the activity change, negative = inhibition was -85.3% (active).

As for `CCOC(=O)C1=C(c2ccccc2)N=C2SCC(=O)N2C1c1ccc(O)c(OC)c1` (stereo not given), the activity change, negative = inhibition is 9.04% (inactive).

Take `O=C(CCn1ccc2cc(S(=O)(=O)N3CCCC3)ccc21)NCc1cccc(Cl)c1`: the activity change, negative = inhibition was -10.7% (inactive).

For `N#C/C(=C\c1ccccc1F)c1nc2ccccc2c(=O)[nH]1`, the activity change, negative = inhibition was -22.3% (inactive).

`COc1ccc(OC)c(-c2csc(-c3c(N)c(C(=O)c4ccccc4)n4ccccc34)n2)c1`: the activity change, negative = inhibition is 5.78% (inactive).

Consider `O=C(NCCCN1CCN(c2ccc(F)cc2)CC1)Nc1ccc([N+](=O)[O-])cc1`, for which the activity change, negative = inhibition is -37.5% (inactive).

On to `Cc1cc(OCC(=O)Nc2ncn[nH]2)c(C)c(C)c1Br`, for which the activity change, negative = inhibition was 1.07% (inactive).

As to `CCOc1ccc(/C(O)=C2/C(=O)C(=O)N(Cc3cccnc3)C2c2ccc(N(C)C)cc2)c(C)c1` (stereo not given), the activity change, negative = inhibition is 19.8% (inactive).

Take `CC1(C(=O)O)CCN1C(=O)/C=C/c1ccccc1` (stereo not given): the activity change, negative = inhibition was -1.81% (inactive).

As to `Fc1ccccc1CCNc1nnnn1-c1ccccc1`, the activity change, negative = inhibition was -28.9% (inactive).

Take `Cc1ccc2nc(COc3cccc(NC(=O)Nc4ccc(C)c(Cl)c4)c3)cc(=O)n2c1`: the activity change, negative = inhibition was 26.6% (inactive).

Take `O=C(COc1ccccc1F)Nc1ccc(C(=O)OCc2cc(=O)n3nc(C4CC4)sc3n2)cc1`: the activity change, negative = inhibition is 10.3% (inactive).

With `CCOC(=O)C1=C(N)N(c2ccc(C)cc2)C2=C(C(=O)CCC2)C1c1cccs1` (stereo not given), the activity change, negative = inhibition is -86.5% (active).

For the molecule `COc1ccc(NC(=S)NCC2CCN(c3ccc(OC)cc3)C2)cc1` (stereo not given), the activity change, negative = inhibition is -63.2% (active).

As to `COc1cc2[nH]c(=S)n(Cc3ccc(F)cc3)c(=O)c2cc1OC`, the activity change, negative = inhibition was -63.8% (active).

For `CCOc1ccccc1NC(=O)Cn1c(=O)n(Cc2ccccc2)c(=O)c2c(C)c(C(=O)N(C)C)sc21`, the activity change, negative = inhibition is -19.6% (inactive).

For the molecule `COc1ccc(C2CC(=O)Nc3c2c(=O)nc2c(C)cccn32)cc1OC` (stereo not given), the activity change, negative = inhibition is 3.37% (inactive).

With `Cc1ccc2nc(-c3ccc(O)cc3)c(Nc3ccc4c(c3)OCO4)n2c1`, the activity change, negative = inhibition is 27.1% (inactive).

`O=C(Nc1cccc(S(=O)(=O)Nc2ccc(Cl)cc2)c1)c1ccc2c(c1)OCCO2`: the activity change, negative = inhibition is -94.5% (active).

Turning to `CCOC(=O)[C@]12Cc3ccccc3[C@H]1N(C1CCCCC1)C(=O)c1cc(OC)ccc12`, the activity change, negative = inhibition is -101% (active).

For `C[C@@H]1CN([C@H](C)CO)C(=O)CCCn2cc(nn2)CO[C@H]1CN(C)C(=O)Nc1ccc(N2CCCCC2)cc1`, the activity change, negative = inhibition was 5.98% (inactive).

On to `Cc1ccc(-c2nn(C(C)(C)C)c3ncnc(N)c23)cc1`, for which the activity change, negative = inhibition was -69.5% (active).

In the case of `C=CCOC(=O)C1=C(C)NC(C)=C(C(=O)OCC=C)C1c1cccs1`, the activity change, negative = inhibition is -12.1% (inactive).

For `COC(=O)[C@H](CCSC)NC(=O)Nc1ccc(OC)cc1`, the activity change, negative = inhibition is 10.5% (inactive).

As to `CCOc1ccccc1N(CC(=O)NC1CCCCC1)C(=O)CCCC(=O)Nc1ccccn1`, the activity change, negative = inhibition was -7.08% (inactive).

With `CC(C)c1ccc(S(=O)(=O)N2CCC3(CC2)OCCO3)cc1`, the activity change, negative = inhibition was -60.4% (active).

For the molecule `CCOc1ccc(CN2CCN(Cc3ccon3)CC2CCO)cc1` (stereo not given), the activity change, negative = inhibition is 3.47% (inactive).

For `Cc1cc(NC(=O)c2cc(-c3cccs3)on2)nn1Cc1ccc(Cl)cc1`, the activity change, negative = inhibition is -28.3% (inactive).

As to `Cc1nc(CNS(=O)(=O)c2cc([N+](=O)[O-])ccc2C)cs1`, the activity change, negative = inhibition was 17.1% (inactive).

As to `O=C(/C=C\c1ccc2c(c1)OCO2)NC1(C(=O)Nc2ccc3c(c2)OCCO3)CCCCC1`, the activity change, negative = inhibition is -87.5% (active).

For `Cc1c(Cl)c([N+](=O)[O-])nn1CC(=O)NCC1CCCO1` (stereo not given), the activity change, negative = inhibition was 35.2% (inactive).

Turning to `COc1ccccc1OCC(=O)Nc1nnc2n1CCS2`, the activity change, negative = inhibition was 1.36% (inactive).

For `Cc1cccn2c(=O)c3cc(C#N)c(=NC(=O)c4cccnc4)n(CC4CCCO4)c3nc12` (stereo not given), the activity change, negative = inhibition was 2.74% (inactive).
